From PubChem
Hits are enriched below; roughly 21% of the tested compounds scored in any of these assays.
IL-1B inflam inh: inhibitors of inflammasome signaling (IL-1 beta secretion); AID 743279; THP-1 LPS/ATP IL-1B secretion, AlphaLISA, 16 h; stronger effect = lower value; 360,000 tested, 4.7% active; activity change, % at 57.5 µM; in the data active means activity change below about -50%; inconclusive means mostly about -30% to -49%
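THP-1 cells pretreated 1 hr with compounds (up to 57.5 uM final), then stimulated with LPS (250 ng/mL final) plus ATP (1.25 mM final); secreted IL-1B measured by AlphaLISA after 16 hr, decreased signal indicating inhibition.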
RORg inh: ROR gamma (mouse) transcription inhibition; AID 2551; Drosophila S2 Gal4-RORgamma UAS-luciferase reporter, 20 h; P51450; 310,000 tested, 5.4% active; Potency, µM (top dose mostly 53.6 µM), for inactives: at the top dose activity change, negative = inhibition, most hits filed as inhibitors; further: potency means the concentration at half of the fitted maximal effect; nearly all actives have a fitted effect of over 60% in size
Target sequence (P51450 whole entry, looked up, the tested form may be a part): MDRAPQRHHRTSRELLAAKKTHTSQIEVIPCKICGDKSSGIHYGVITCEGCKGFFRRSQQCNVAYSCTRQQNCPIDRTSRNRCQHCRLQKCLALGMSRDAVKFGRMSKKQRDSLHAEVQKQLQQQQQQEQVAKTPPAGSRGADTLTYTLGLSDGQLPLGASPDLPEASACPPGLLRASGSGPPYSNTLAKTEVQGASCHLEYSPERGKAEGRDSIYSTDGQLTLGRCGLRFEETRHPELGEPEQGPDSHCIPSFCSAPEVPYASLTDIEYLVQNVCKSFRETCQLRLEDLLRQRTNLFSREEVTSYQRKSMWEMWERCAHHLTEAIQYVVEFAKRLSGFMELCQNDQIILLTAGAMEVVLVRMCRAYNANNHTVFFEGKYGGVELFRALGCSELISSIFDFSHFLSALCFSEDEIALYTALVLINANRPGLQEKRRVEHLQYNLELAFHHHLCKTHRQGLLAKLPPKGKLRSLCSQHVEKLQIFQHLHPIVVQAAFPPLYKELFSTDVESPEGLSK
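Luciferase reporter read in Schneider cells carrying Gal4-RORγ (mouse) and UAS-Photinus luciferase; cells given compound 1 h before 700 uM copper sulfate induction, then incubated 20 h at ambient temperature.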
TDP1 cell noCPT: qHTS for Inhibitors of human tyrosyl-DNA phosphodiesterase 1 (TDP1): qHTS in cells in absence of CPT; DT40 Tdp1-/- hTDP1 cells, no CPT, ATP luminescence, 48 h; Potency, µM (top dose mostly 46.2 µM), without a hit: top-dose activity change, negative = growth inhibition, usual class: inhibitors; 420,000 tested, 15% active; further: potency means the concentration at half of the fitted maximal effect; nearly all actives have a fitted effect of over 55% in size
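Chicken DT40 Tdp1-/- cells complemented with human TDP1, screened without camptothecin (DMSO vehicle only), 400 cells/well. Compounds pin-transferred, cells incubated at 37 °C for at least 48 hr. Growth read as ATP-dependent luminescence (CellTiter-Glo, 30 min at RT).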
Gal4-VP16 FLuc: Gal4-VP16 reporter inhibition counter-screen; Drosophila S2 Gal4-VP16 UAS-luciferase, luminescence, 20 h; Potency, µM (doses to about 53.6 µM), without a hit: top-dose activity, negative = inhibition, actives largely listed as inhibitors; 310,000 tested, 3.5% active; AID 2546;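 further: Gal4-VP16 expression switched on by copper sulfate through the metallothionein promoter; potency means the concentration at half of the fitted maximal effect; nearly all actives have a fitted effect of over 50% in size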
DT40 TDP1 CPT: DT40-hTDP1 cell growth loss with CPT; chicken DT40 Tdp1-/-;hTDP1 cells + 20 nM CPT, ATP luminescence, 48 h; Potency, µM (series often up to 46.2 µM), inactives show at the highest dose activity change, negative = growth inhibition, usual class: inhibitors; 420,000 tested, 12% active; further: potency means the concentration at half of the fitted maximal effect; nearly all actives have a fitted effect of over 55% in size
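Chicken DT40 Tdp1-/- cells complemented with human TDP1, 400 cells/well, exposed to compounds plus 20 nM camptothecin for at least 48 h at 37 C; viability read as ATP content by CellTiter-Glo luminescence.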
ELG1 DNA repair: ELG1-dependent DNA repair inhibition; 330,000 tested, 2.3% active; Potency, µM (titrated, usually from 46.1 µM), inactives show at the top dose activity change, negative = inhibition, hits mostly inhibitors; HEK293T ELG1-luciferase reporter, luminescence, 16 h; DNA damage induced by 5-fluorouridine; further: potency means the concentration at half of the fitted maximal effect; nearly all actives have a fitted effect of over 55% in size
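Overnight (16 hr) co-exposure of 2,000 cells/well to 5-fluorouridine and compound at 37 °C preceded detection. Luciferase was quantified via ONE-Glo luminescence; loss of signal denotes inhibition.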
Starred values were filed as active, the others as inactive; ? = inconclusive; nt = no result given. Unless noted, the call rests on the fitted dose curve; in most records, active means well fitted curve in the direction sought with a large enough effect; inconclusive means small, poorly fitted or top-dose-only effect, or another doubt; inactive means no such curve, though single readings can be large; an effect the other way counts as inactive or inconclusive. On the % scale 0 is the no-effect control and ±100 the full control effect.

SMILES | IL-1B inflam inh | RORg inh | TDP1 cell noCPT | Gal4-VP16 FLuc | DT40 TDP1 CPT | ELG1 DNA repair
CC1(C)CC(=O)C=C(c2cccc(O)c2)C1=O | 8.5 | nt | -0.3% | nt | -2.8% | 10.7%
Cc1cc(Br)cn2c(Cc3ccccc3C(F)(F)F)c(-c3cccc(Br)c3)nc12 | 45.0 | nt | -16.7% | nt | -7.6% | nt
NC(=O)c1cc(-c2ccccc2)sc1NC(=O)Cc1ccc(S(=O)(=O)N2CCOCC2)s1 | -13.8 | -16.1% | -6.7% | 3.4% | 11.2% | -12.9%
COc1ccc(OC)c(N(CC(N)=O)S(=O)(=O)c2ccc(OC)c(OC)c2)c1 | 0.0 | -1.2% | -12.4% | -9.8% | -6.2% | 0.6%
O=C(/C=C/c1ccccc1Cl)N1CCOCC1 | -6.5 | 0.1% | 19.3% | -0.9% | -17.1% | ?
O=C(Nc1ccccc1-c1nc2ccccc2s1)c1ccc(F)cc1 | nt | nt | -10.6% | nt | -0.8% | nt
Cc1cc(C)c(NC(=O)COC(=O)C2=COCCO2)c(Cl)c1 | 5.8 | nt | -2.2% | nt | 10.6% | 2.7%
CCC(=O)N1c2ccccc2CC1C(=O)NCCc1ccccc1C (stereo not given) | nt | nt | -20.8% | nt | ? | nt
CCc1ccc(C(CC(=O)O)N2Cc3ccccc3C2=O)cc1 (stereo not given) | 20.5 | -23.3% | 13.6% | 11.8% | -2.0% | 0.8%
COC1C(O)C(CO)OC1n1c(Br)nc2c(=O)[nH]c(N)nc21 (stereo not given) | nt | -12.7% | 1.2% | 8.4% | -11.7% | nt
Cc1ccc(S(=O)c2ccc(C)cc2)cc1 | -5.5 | -0.1% | -18.0% | -13.3% | -8.1% | -5.2%
CC(=O)c1ccccc1OCCCOc1cccc2cccnc12 | 15.0 | nt | 23.1µM* | nt | 23.1µM* | nt
Cc1cccc2sc(NNC(=O)c3cc(=O)c4ccccc4o3)nc12 | 23.8 | 3.98µM* | ? | ? | ? | ?
Cc1cc(C)c2c(CC(=O)N(Cc3ccc(Cl)cc3)Cc3ccco3)coc2c1 | nt | nt | 8.2µM* | nt | ? | nt
O=C(Nc1nc2ccccc2[nH]1)c1ccc(Br)o1 | 15.0 | 7.08µM* | 14.6µM* | ? | ? | ?
CN(Cc1ccco1)c1ncncc1-c1cccc(NS(C)(=O)=O)c1 | nt | 2.0% | -17.7% | 2.9% | -17.6% | nt
CCCCC(=O)Nc1ccc(C(=O)Nc2nc(CC(=O)OCC)cs2)cc1 | -10.7 | -4.3% | ? | 4.3% | 22.4µM* | -25.4%
COc1ccc2oc(=O)c(/C(C)=N/NC(=O)c3ccncc3)cc2c1 | -6.5 | 12.6µM* | -2.0% | ? | 1.2% | -2.9%
CCOc1ccc(OCC)c(NC(=O)CCC(=O)N2CCOc3ccccc32)c1 | nt | nt | 25.9µM* | nt | 25.9µM* | nt
Cc1cc(N/N=C/c2ccc(O)cc2O)nc(-n2nc(C)cc2C)n1 | 52.6 | 1µM* | 0.291µM* | 0.708µM* | 0.231µM* | 23.1µM*
CC(C)(C)[C@@H]1C=C(C(=O)Nc2ccccc2)O[C@H](OCc2ccc(CO)cc2)C1 | ? | -31.8% | 20.6µM* | -28.9% | 23.1µM* | 7.3µM*
COc1ccccc1C(=O)NCC(c1ccc(N(C)C)cc1)N1CCc2ccccc21 (stereo not given) | nt | nt | 16.4µM* | nt | 20.6µM* | nt
Cc1cccc(C(=O)NCc2nnc(SCC(=O)NC3=NCCS3)n2C)c1 | -10.0 | 1.9% | 16.4µM* | ? | ? | 5.1%
